Compound activity deposited in PubChem BioAssay by National Center for Advancing Translational Sciences (NCATS).
Only some compounds are listed: those with a hit (about 21% of all), similar ones and a draw of the others.
Cycloheximide cs: counter-screen hit for Shiga toxin inhibitors, cycloheximide. cell reporter, cycloheximide protein synthesis inhibition counterscreen. max response, %. hit rate 12% among 300,000. AID 2314; in the data active means max response mostly above about 13%, no sharp cut-off; inactive means mostly below about 14%; further: read at 38.3 µM for the half of the compounds with a filed dose; 0% is about no effect
Pf growth 96h: P. falciparum growth inhibition at 96 hour, primary screen for plastid delayed-death inhibitors; P. falciparum luciferase reporter growth, 96 h; Potency, µM (series often up to 28.7 µM), without a hit: at the highest dose activity change, negative = inhibition, most hits filed as inhibitors; hit rate 6.9% among 320,000; further: potency means the concentration at half of the fitted maximal effect; on the % scale 0 is the no-effect control and ±100 the full control effect
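Parasite growth measured via integrated firefly luciferase reporter in P. falciparum. Infected erythrocytes at 2% hematocrit, 0.05% parasitemia final were treated 96 hours at 37 C under 5% CO2, and luminescence was read.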
NS1 inh: influenza NS1 inhibition; hit rate 0.4% among 270,000; Potency, µM (top dose mostly 46.1 µM), without a hit: at the highest dose activity, positive = more growth; calls by dose curve; further: potency means the concentration at half of the fitted maximal effect; actives are rising curves; nearly all actives have a fitted effect of over 50% in size
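OD600 was taken as the measure of yeast growth restored by compound in an NS1-expressing S. cerevisiae strain. Cells had been washed out of glucose medium and diluted 1:100 into galactose -URA medium, pH 6.0.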
Pf growth 48h: P. falciparum growth inhibition at 48 hours (one generation). hit rate 5.9% among 310,000. AID 504832. Potency, µM (series often up to 28.7 µM), inactives show at the highest dose activity change, negative = inhibition, most hits filed as inhibitors. P. falciparum luciferase growth in erythrocytes, 48 h; further: potency means the concentration at half of the fitted maximal effect; on the % scale 0 is the no-effect control and ±100 the full control effect
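Parasite viability was followed by luminescence of a genomically integrated firefly luciferase. Cultures held 0.1% parasitemia at 2% hematocrit (final), incubated under 5% CO2 at 37 C.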
Shiga toxin inh: blocks Shiga toxin action in Vero cells; inhibition, % at 38.7 µM; hit rate 9.2% among 290,000; Vero cells, Shiga toxin protein synthesis inhibition reporter; in the data active means inhibition mostly above about 28%, no sharp cut-off; inactive means mostly below about 43%; further: 0% is about no effect
* hit, by the source's call; ? = inconclusive; . = no result given; + = active, no number; [ ] = dose if it differs, or a comment. Unless noted, the call rests on the fitted dose curve; in most records, active means well fitted inhibition curve with a large enough effect; inconclusive means small, poorly fitted or top-dose-only effect, or another doubt; inactive means no such curve, though single readings can be large or run the other way.

SMILES	Cycloheximide cs	Pf growth 96h	NS1 inh	Pf growth 48h	Shiga toxin inh
CCCOc1ccc(/C=C/C(=O)Nc2ccc([N+](=O)[O-])cc2)cc1	-3	?	-36%	?	-15
COc1ccc(OCC(=O)Nc2ccc(S(=O)(=O)N3CCCCC3)cc2)cc1	14	7%	-53%	?	32
CC(CCc1ccco1)NC(=O)Nc1cccc(F)c1 (centres undefined)	21*	?	-8%	-9%	16
O=C(C[N+]1(CC#Cc2ccccc2)CCOCC1)c1ccccc1	15	-11%	.	13µM*	-1
CSc1nc(C)cc(OCCNS(=O)(=O)c2cc(C)ccc2C)n1	-1	?	-8%	-14%	-17
O=Cc1c(SCCO)nc2ccccn2c1=O	-1	9%	3%	4%	7
O=C(O)CN1C(=O)NC2(CCCc3ccccc32)C1=O (centres undefined)	10	24%	2%	29%	15
Cc1cc(NC(=O)c2ccc([N+](=O)[O-])cc2)no1	2	?	35%	61%	9
O[C@@H]1CN(C2CCCCC2)CC[C@H]1N1CCN(CCc2ccccc2)CC1	-3	?	-4%	?	.
Nc1n[nH]c(N)c1N=Nc1cccc(F)c1	16	-14%	10%	14%	34*
CCOc1ccc(N2CC(O)=C(c3ccccc3)C2=N)cc1	9	13%	-2%	-9%	-9
Cc1sc2ncnc(N/N=C/c3ccc(O)cc3)c2c1C	16	?	-22%	13%	16
CCOC(=O)CSc1ncc(-c2ccccc2)cn1	14	11%	-9%	-9%	71
Cc1ccc(-c2nnc3ccc(SCC(=O)N4CCCc5ccccc54)nn23)cc1	0	10µM*	-2%	?	-14
COc1ccc(-n2c(Cc3cccn3C)nnc2SCC(=O)Nc2ccc(C)cc2C)cc1	-4	6%	-31%	?	-15
Cc1cccc(Nc2nc(-c3ccncc3)cs2)c1	42*	27%	.	41%	143*
COc1ccc(-c2ccc(SCC(=O)Nc3nnc(C)s3)nn2)cc1	28	?	.	21%	13
Cc1ccc(NC(=O)c2cc(NC(=O)c3ccco3)ccc2N2CCCCC2)cc1	-1	-29%	-5%	6.6µM*	10
O=[N+]([O-])c1ccc(P(=O)(Cc2ccccc2)c2ccccc2O)cc1 (centres undefined)	-7	-20%	1%	1%[0.00184 µM]	-9
Cn1cccc1C(=O)NCCc1ccc(Cl)cc1	46*	87%	-2%	75%	125*
COc1ccc(CNC2CCN(Cc3ccccc3)CC2)cc1	-2	-3%	?	?	-2
OCCNc1nc(-c2ccccc2)nc2c1oc1ccccc12	2	-17%	-5%	?	10
O=c1[nH]c2ccccc2c2nc3ccccn3c12	40*	-10%	-165%	17%	51*
CCCCC(c1nnnn1CC1CCCO1)N1CCN(c2nc3ccccc3s2)CC1 (centres undefined)	19	1%	-40%	13µM*	8
Cn1c(SCC(=O)c2ccccc2)nnc1-c1ccco1	41*	15µM*	2%	79%	63*
SMILES	Cycloheximide cs	Pf growth 96h	NS1 inh	Pf growth 48h	Shiga toxin inh
CC(=O)Nc1cccc(C(=O)/C=C/c2ccc(C)cc2)c1	17*	?	-17%	0%	12
Cc1ccc(NC(=O)COc2ccc(/C=C3/SC(=Nc4ccccc4)N(Cc4cccnc4)C3=O)cc2)cc1	-3	?	14%	.	-6
CSc1nc(Sc2ccccc2Cl)c2ccccc2n1	-2	-15%	-4%	?	-2
O=C(NC12CC3CC(CC(C3)C1)C2)c1cc([N+](=O)[O-])ccc1N1CCOCC1	-2	0%	4%	?	-5
O=C(Cc1ccc(S(=O)(=O)N2CCOCC2)s1)N1CCN(c2cccc(C(F)(F)F)c2)CC1	-1	10µM*	8%	?	-6
CCCn1c(N2CCN(Cc3ccc(Cl)cc3)CC2)nc2ccccc21	6	29%	-36%	?	20
Cc1ccc(NC(=O)c2cccnc2C(=O)O)nc1	-3	17%	7%	31%	4
Clc1ccccc1CSc1ncn(-c2ccccc2)n1	42*	360%	-9%	313%	70*
CCCn1c(=O)c2c(C(=O)OCC)cc(-c3ccco3)nc2n(CCC)c1=O	-2	1.5µM*	3%	.	-7
CC#CCN(Cc1ccco1)C(=O)C1CCC(=O)N(Cc2ccccc2F)C1 (centres undefined)	32*	0%	-4%	-5%	29
COc1ccccc1N1CCN(C(=O)COc2ccc(Cl)cc2Br)CC1	2	8.3µM*	-142%	-27%	20
CCOC(=O)C1=C(C)NC(C)=C(C(=O)OCC)C1C(=O)OCC(=O)N(C)C1CCS(=O)(=O)C1 (centres undefined)	2	1%	.	9%	-13
COc1ccc(/C=N/Nc2nc3ccccc3o2)cc1O	36*	276%	-2%	.	76
Cc1cc(C(=O)N/N=C/c2cccnc2)n[nH]1	2	26%	0%	27%	22
COCCNC(=O)c1ccc2c3n(nc2c1)-c1ccccc1CO3	30*	23%	-2%	221%	41*
CCCC1=[N+](CC(=O)c2ccc(Br)cc2)CCn2cccc21	-1	?	1%	12µM*	8
O=C(CN1CCN(CCN2C(=O)c3cccc4cccc(c34)C2=O)CC1)c1ccc(F)cc1	5	1µM*	16%	15µM*	17
CCCCSc1nc2c(c(=O)[nH]c(=O)n2C)n1CCc1ccccc1	1	?	-3%	?	-3
O=C(Nc1cccnc1)c1ccc(NC(=O)c2ccco2)cc1	19*	.	-5%	20%	61
COc1ccccc1C1N(c2cc(Cl)ccc2OC)C(=O)C2CCCN21 (centres undefined)	-3	-7%	0%	.	-4
COc1ccc(OC)c(N2C(=NC(=O)C3CCCCC3)SC3CS(=O)(=O)CC32)c1 (centres undefined)	-2	2%	-6%	28%	10
